The full data set covers some 7,900 targets. This sample favours those with a hit. About 0.6% of all pairs of compound and target were hits. Unmarked numbers belong to inactive results.
What was measured:
Experiment in all cases: log2 fold change, soluble protein after heating vs DMSO (PISA); higher = thermal stabilisation; K562 cells, 10 uM, 30 min; active = over 0.2 and 3.5 SD of the protein, either way, in both replicates (recomputed)
[1] = compound: CC[C@@H]1C(=O)N(C)c2cnc(Nc3ccc(C(=O)NC4CCN(C)CC4)cc3OC)nc2N1C1CCCC1
In short: (§1)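 Thermal stability values are relative to control samples and come from duplicates. They are expressed as log2 fold changes. For measurement, K562 cells (2×10^6 cells/mL) received 10 μM compound for 30 min, and aliquots were heated for 3 min over 48°C-58°C, pooled, and extracted at 4°C in PBS with 0.5% NP-40. Soluble protein, the supernatant after 21,000xg for 90 min, was quantified by TMTpro 16plex LC-MS/MS with equalised channel sums.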

[2] = compound: CC[C@@H]1C(=O)N(C)c2cnc(Nc3ccc(C(=O)N[C@H]4CC[C@H](N5CCN(CC6CC6)CC5)CC4)cc3OC)nc2N1C(C)C [volasertib]
In short: as §1

[3] = compound: CC[C@H](C)N1C=C(C2=C(C=C(C=C21)C3=CN=C(C=C3)N4CCNCC4)C(=O)NCC5=C(C=C(NC5=O)C)C)C
In short: as §1

[4] = compound: CC[C@H](C)[C@@H](C(=O)N[C@@H]([C@@H](C)O)C(=O)N[C@@H](CC(C)C)C(=O)[C@]1(CO1)C)NC(=O)[C@H]([C@@H](C)CC)N(C)C(=O)C [epoxomicin]
In short: as §1

[5] = compound: CCn1c(C(=O)N(C2CC2)C2CC2)cc2c3c(ncn3C)c(Nc3cc(C)n(C)n3)nc21
In short: as §1

[6] = compound: CCn1cc(-c2ccnc3[nH]c(-c4cccc(CN(C)C)c4)cc23)c(-c2ccc(NC(=O)N(C)C)cc2)n1
In short: as §1

[7] = compound: CN(C)CC(=O)Nc1ccc2[nH]c(=O)c3ccccc3c2c1
In short: as §1

[8] = compound: CN(CCOC1=CC=C(C=C1)C[C@H]2C(=O)NC(=O)S2)C3=CC=CC=N3 (racemic) [rosiglitazone]
In short: as §1

[9] = compound: CN1C2=C(C3=C1C(=O)N(N=C3)CC4=CC(=CC=C4)N)SC(=C2)S(=O)C
In short: as §1

[10] = compound: CN1CCC(CNc2ccc3ncc(-c4cccc(OC(F)(F)F)c4)n3n2)CC1
In short: as §1

[11] = compound: CN1CCN(CCOc2cc(OC3CCOCC3)c3c(Nc4c(Cl)ccc5c4OCO5)ncnc3c2)CC1 [saracatinib]
In short: as §1

[12] = compound: CN1CCN(c2nc(C3=C(c4c[nH]c5ccccc45)C(=O)NC3=O)c3ccccc3n2)CC1 [sotrastaurin]
In short: as §1

[13] = compound: CN1CC[C@H](c2c(O)cc(O)c3c(=O)cc(-c4ccccc4Cl)oc23)[C@H](O)C1 [alvocidib]
In short: as §1

[14] = compound: CN1CCc2c(c3ccccc3n2Cc2ccc(C(=O)NO)cc2)C1 [Tubastatin A]
In short: as §1

[15] = compound: CNC(=O)C1=CC=CC=C1NC2=NC(=NC=C2Cl)NC3=C(C=C(C=C3)N4CCOCC4)OC
In short: as §1

[16] = compound: CNC(=O)c1ccc(Nc2ncc(C(F)(F)F)c(NCc3nccnc3N(C)S(C)(=O)=O)n2)cc1 [defactinib]
In short: as §1

[17] = compound: CNCc1ccc(-c2[nH]c3cc(F)cc4c3c2CCNC4=O)cc1 [rucaparib]
In short: as §1

[18] = compound: CNc1nc(-c2ccc3c(N)n[nH]c3c2)cc(N2C[C@@H](C(=O)NC3CCCCC3)CC[C@H]2C)n1
In short: as §1

[19] = compound: COC(=O)N[C@@H](C)CNc1nccc(-c2cn(C(C)C)nc2-c2cc(Cl)cc(NS(C)(=O)=O)c2F)n1 [encorafenib]
In short: as §1

[20] = compound: COC(=O)[C@H](CCSC)NC(=O)C1=C(C=C(C=C1)NC[C@H](CS)N)C2=CC=CC=C2
In short: as §1

Chain of UniProt O75071 (O75071 whole entry, looked up): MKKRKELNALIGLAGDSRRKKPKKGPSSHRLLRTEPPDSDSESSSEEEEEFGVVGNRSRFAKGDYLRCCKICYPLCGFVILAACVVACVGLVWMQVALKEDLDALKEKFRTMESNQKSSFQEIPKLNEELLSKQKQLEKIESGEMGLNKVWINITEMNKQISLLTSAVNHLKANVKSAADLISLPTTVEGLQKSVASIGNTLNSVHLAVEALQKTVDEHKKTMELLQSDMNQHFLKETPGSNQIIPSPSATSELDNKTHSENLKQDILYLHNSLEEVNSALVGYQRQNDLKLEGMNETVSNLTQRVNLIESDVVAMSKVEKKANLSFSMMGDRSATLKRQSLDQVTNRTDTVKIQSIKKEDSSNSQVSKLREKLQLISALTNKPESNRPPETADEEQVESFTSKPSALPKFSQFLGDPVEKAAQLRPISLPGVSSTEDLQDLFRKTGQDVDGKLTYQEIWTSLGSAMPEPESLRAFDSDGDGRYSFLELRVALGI
Chain of UniProt O94905 (O94905 whole entry, looked up): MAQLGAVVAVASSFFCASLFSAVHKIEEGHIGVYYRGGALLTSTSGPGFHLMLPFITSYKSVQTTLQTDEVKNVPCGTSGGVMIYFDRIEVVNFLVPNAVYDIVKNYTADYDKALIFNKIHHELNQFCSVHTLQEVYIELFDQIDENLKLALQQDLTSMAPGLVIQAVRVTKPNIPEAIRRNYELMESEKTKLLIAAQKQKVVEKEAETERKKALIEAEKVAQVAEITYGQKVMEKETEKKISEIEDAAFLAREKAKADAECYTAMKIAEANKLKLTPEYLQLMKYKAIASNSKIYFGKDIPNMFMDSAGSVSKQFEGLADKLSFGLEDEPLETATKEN
Chain of UniProt Q8IX18 (Q8IX18 whole entry, looked up): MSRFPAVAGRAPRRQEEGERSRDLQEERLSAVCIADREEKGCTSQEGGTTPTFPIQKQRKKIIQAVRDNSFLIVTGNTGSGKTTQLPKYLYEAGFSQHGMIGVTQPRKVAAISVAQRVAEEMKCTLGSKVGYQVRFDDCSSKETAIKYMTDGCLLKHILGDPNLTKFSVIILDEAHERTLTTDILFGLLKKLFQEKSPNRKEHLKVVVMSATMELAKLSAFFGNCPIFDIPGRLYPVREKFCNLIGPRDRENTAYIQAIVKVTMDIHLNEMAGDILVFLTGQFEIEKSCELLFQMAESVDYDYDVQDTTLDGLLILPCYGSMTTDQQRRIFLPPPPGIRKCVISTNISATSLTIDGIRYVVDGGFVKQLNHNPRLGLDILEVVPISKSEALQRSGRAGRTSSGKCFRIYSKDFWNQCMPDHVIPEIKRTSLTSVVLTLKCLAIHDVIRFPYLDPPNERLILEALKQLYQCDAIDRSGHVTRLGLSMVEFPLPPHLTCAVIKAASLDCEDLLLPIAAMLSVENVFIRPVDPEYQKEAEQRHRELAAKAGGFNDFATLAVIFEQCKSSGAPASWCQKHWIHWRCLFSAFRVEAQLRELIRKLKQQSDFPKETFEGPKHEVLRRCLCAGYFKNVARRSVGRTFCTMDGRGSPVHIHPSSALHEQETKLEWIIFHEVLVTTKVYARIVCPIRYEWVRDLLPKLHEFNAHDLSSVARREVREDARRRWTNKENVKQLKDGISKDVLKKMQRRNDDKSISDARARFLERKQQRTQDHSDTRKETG
Chain of UniProt O75822 (O75822 whole entry, looked up): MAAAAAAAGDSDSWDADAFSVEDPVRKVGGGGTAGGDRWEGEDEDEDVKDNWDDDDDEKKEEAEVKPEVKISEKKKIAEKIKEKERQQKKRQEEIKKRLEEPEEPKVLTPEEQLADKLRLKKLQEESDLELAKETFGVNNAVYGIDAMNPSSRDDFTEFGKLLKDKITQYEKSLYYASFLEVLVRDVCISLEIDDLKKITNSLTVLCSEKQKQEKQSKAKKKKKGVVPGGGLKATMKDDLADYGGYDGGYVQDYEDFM
Chain of UniProt Q9Y485 (Q9Y485 whole entry, looked up): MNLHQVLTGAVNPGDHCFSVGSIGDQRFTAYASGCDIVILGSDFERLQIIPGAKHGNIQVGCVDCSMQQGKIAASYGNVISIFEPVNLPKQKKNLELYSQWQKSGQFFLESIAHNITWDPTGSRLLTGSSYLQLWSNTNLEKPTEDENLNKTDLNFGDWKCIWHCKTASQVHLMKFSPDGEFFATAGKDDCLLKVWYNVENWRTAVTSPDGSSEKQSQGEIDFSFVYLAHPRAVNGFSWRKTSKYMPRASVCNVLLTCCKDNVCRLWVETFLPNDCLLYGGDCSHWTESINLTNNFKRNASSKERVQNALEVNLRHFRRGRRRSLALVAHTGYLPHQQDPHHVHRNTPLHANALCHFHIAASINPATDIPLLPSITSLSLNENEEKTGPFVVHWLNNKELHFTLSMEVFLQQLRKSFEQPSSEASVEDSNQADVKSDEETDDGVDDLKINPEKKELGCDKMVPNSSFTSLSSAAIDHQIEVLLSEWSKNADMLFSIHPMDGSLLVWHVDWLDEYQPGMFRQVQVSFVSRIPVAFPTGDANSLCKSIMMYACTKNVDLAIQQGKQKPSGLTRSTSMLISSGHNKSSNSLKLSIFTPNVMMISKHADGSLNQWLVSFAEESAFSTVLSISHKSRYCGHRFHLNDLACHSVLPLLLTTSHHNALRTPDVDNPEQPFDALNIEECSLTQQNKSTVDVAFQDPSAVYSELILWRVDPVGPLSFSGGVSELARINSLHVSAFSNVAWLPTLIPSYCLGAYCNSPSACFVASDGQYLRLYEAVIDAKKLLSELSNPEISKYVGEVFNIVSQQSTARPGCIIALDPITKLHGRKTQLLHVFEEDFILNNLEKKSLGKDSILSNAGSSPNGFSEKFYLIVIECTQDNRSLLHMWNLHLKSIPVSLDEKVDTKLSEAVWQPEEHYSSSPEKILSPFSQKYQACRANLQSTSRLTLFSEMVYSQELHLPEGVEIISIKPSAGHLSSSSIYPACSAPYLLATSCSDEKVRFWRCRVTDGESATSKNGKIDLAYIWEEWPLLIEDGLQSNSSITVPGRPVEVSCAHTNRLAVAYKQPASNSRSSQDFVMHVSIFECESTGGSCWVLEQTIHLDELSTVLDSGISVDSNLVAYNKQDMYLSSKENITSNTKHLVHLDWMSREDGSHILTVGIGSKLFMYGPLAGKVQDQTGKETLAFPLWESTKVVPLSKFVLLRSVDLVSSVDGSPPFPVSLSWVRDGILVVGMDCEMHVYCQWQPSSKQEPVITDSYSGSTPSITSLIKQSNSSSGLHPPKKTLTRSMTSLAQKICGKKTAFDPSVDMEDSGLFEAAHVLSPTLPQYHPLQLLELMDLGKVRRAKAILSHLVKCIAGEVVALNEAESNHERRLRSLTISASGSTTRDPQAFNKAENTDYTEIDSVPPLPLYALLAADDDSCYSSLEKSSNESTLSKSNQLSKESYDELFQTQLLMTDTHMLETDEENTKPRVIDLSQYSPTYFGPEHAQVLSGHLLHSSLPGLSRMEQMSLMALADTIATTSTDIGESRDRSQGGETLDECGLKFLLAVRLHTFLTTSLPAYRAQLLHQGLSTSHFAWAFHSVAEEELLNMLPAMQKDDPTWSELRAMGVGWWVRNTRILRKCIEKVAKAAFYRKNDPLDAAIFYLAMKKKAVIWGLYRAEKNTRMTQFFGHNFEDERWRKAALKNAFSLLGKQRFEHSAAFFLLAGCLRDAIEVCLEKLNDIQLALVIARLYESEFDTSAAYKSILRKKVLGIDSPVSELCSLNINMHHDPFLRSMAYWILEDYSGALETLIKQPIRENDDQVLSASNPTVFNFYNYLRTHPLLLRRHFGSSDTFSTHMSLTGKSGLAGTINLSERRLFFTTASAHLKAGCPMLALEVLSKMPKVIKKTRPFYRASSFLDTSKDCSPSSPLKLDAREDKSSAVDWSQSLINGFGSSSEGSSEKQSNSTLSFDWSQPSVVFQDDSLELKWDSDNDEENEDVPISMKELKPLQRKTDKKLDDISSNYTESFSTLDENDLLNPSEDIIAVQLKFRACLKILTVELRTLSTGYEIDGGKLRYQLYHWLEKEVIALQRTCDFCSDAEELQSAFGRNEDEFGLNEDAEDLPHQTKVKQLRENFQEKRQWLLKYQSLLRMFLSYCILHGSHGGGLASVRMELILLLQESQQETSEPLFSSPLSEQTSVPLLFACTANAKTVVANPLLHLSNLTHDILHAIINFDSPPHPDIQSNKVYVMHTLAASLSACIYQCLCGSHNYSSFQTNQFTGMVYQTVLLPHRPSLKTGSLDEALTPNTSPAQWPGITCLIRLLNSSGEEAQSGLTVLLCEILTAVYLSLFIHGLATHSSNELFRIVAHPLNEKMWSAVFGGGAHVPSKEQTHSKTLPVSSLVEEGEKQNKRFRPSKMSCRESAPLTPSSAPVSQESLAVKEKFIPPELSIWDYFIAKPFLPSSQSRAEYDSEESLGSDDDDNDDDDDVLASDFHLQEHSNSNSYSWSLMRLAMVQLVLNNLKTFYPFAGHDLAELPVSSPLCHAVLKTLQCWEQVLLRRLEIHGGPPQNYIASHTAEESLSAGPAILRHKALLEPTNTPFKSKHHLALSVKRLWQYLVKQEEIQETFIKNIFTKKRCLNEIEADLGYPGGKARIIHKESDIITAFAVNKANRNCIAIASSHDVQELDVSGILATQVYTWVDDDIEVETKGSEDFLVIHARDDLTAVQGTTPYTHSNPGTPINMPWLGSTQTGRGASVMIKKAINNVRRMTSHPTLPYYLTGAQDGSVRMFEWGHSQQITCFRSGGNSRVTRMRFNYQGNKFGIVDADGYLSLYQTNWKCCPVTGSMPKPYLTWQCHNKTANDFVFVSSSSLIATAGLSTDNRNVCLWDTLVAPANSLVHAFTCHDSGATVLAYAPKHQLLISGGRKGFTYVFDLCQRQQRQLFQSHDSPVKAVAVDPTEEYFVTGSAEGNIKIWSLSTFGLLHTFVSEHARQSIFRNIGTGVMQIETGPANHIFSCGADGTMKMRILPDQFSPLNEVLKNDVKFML

Target	log2 fold change [1]	log2 fold change [2]	log2 fold change [3]	log2 fold change [4]	log2 fold change [5]	log2 fold change [6]	log2 fold change [7]	log2 fold change [8]	log2 fold change [9]	log2 fold change [10]	log2 fold change [11]	log2 fold change [12]	log2 fold change [13]	log2 fold change [14]	log2 fold change [15]	log2 fold change [16]	log2 fold change [17]	log2 fold change [18]	log2 fold change [19]	log2 fold change [20]
DIAPH1 (UniProt O60610)	0.012	-0.211	0.09	-0.004	-0.061	0.055	0.053	0.047	0.168	-0.012	-0.104	-0.276	0.132	0.086	0.044	-0.039	0.219	0.125	0.215	-0.12
EXTL2 (UniProt Q9UBQ6)	0.057	-0.052	0.041	-0.035	-0.04	-0.046	0.06	-0.024	-0.001	-0.157	0.157	0.036	-0.122	-0.136	-0.072	-0.145	0.001	0.052	-0.08	0.13
ETNK1 (UniProt Q9HBU6)	0.021	-0.24	0.021	0.157	-0.03	0.059	0.121	0	-0.14	0.041	-0.037	-0.045	-0.028	0.092	0.053	-0.001	0.295 (active)	-0.039	-0.007	-0.027
EFCAB14 (UniProt O75071)	-0.033	-0.089	-0.078	0.068	0.045	0.06	-0.018	-0.009	0.028	-0.178	-0.164	0.083	0.016	-0.029	-0.03	0.093	-0.059	0.031	0.044	-0.086
DNAH11 (UniProt Q96DT5)	0.234	0.426	-0.029	-0.157	0.063	0.176	-0.111	-0.047	0.298	-0.424	0.301	0.317	0.517	-0.083	-0.043	-0.11	0.162	0.061	0.152	0.049
EIF3J (UniProt O75822)	-0.061	0.005	0.011	0.055	0	0.001	-0.008	0.019	-0.061	0.226	-0.042	-0.028	0.006	-0.005	0.019	0.019	-0.072	-0.037	-0.008	-0.029
DNM2 (UniProt P50570)	-0.013	-0.015	0.043	0.029	-0.002	-0.091	0.037	0.05	-0.044	-0.349 (active)	-0.028	0.043	-0.074	0	-0.027	-0.02	0.035	0.029	0.009	-0.03
ERLIN2 (UniProt O94905)	0.06	-0.057	0.054	-0.034	-0.031	0.01	-0.051	-0.01	0.096	0.008	-0.044	-0.097	0.034	0	-0.137	0.026	0.033	-0.005	0.092	0.004
DHX40 (UniProt Q8IX18)	-0.006	-0.236	0.188	-0.037	-0.074	-0.013	0.026	0.166	-0.076	-0.029	0.069	-0.025	-0.052	0.053	-0.043	-0.163	0.087	0.013	0.068	-0.039
DTYMK (UniProt P23919)	0.044	0.171	-0.03	0.039	-0.053	-0.245 (active)	0.01	0.056	-0.04	-0.037	-0.02	0.06	0	-0.022	-0.062	0.004	-0.044	0.003	0.005	0.013
DCTN1 isoform 4 (UniProt Q14203)	0.01	-0.1	0.078	0.02	-0.157	-0.024	0.052	0.086	0.149	-0.096	-0.126	-0.159	-0.083	0.079	-0.056	-0.037	0.227	0.074	0.083	-0.068
DUS3L (UniProt Q96G46)	-0.162	-0.331 (active)	0.017	0.087	0.004	0.02	0.028	0.007	0.021	-0.04	0.02	-0.155	-0.037	-0.028	0.022	-0.148	0.204	-0.033	0.016	0.003
DHRS1 (UniProt Q96LJ7)	0.164	0.302	0.039	-0.062	0.034	-0.098	-0.048	-0.022	-0.051	0.065	-0.074	0.153	-0.018	0.022	0.375	-0.007	0.031	0.392	-0.116	-0.116
DMXL1 (UniProt Q9Y485)	-0.119	-0.241	0.029	0.026	-0.044	0.072	0.012	-0.032	0.01	-0.276 (active)	0.014	0.001	-0.068	-0.011	-0.065	-0.035	0.076	-0.017	0.043	-0.047
DYRK1A isoform 2 (UniProt Q13627)	0.015	-0.005	0.104	0.048	-0.012	-0.05	0.014	0.036	-0.024	-0.086	-0.046	0.022	-0.135	0.058	-0.264 (active)	0.03	0.036	0.029	0.014	-0.021
DHRS3 (UniProt O75911)	0.134	0.02	0.02	-0.002	0.001	0.001	-0.054	-0.013	-0.062	0.056	-0.022	-0.008	0.001	-0.042	0.044	0.077	-0.04	-0.016	0.004	0.027

From the supplement of paper PMC10849652
